Bioassay records from PubChem.
Pf apPOL block: Pf-apPOL DNA polymerase inhibition. Recombinant Pf-apPOL, molecular beacon fluorescence, 1.5 h. inhibition, % at 10 µM. 210,000 tested, 0.25% active. AID 1794808
mHTT CaM bind: mHTT-calmodulin interaction abrogation; AlphaScreen His-mHTT/GST-CaM binding, luminescence; inhibition, % at 15 µM; P42858; 190,000 tested, 3.6% active;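 note: 0% = both proteins with DMSO and 100% = one protein alone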
* = called active by the depositor; x = no result given; + = active, no number. Only a selection was taken, and hits are over-represented in it overall. Cut-off read from the data, not from the text of the source: active = inhibition above about 50%; inactive = the rest.

SMILES	Pf apPOL block	mHTT CaM bind
CCOC(=O)COc1cc2c(C(=O)OCC)c(-c3ccccc3)oc2cc1Br	-7	-8
Cc1oc(C2CCN(C(=O)c3ccc(C(C)(C)C)cc3)CC2)nc1C(=O)N1CCCCC1	-7	31
O=C(C1CCN(c2nnc(-c3ccccc3)o2)CC1)N1CCC(Cc2ccccc2)CC1	-7	70*
Cc1ccc([C@H]2C[C@@H](O)[C@H](n3cc(COC(=O)c4ccccc4)nn3)CN2Cc2cccs2)cc1	2	1
CCc1nc(C)c2c(n1)N(Cc1cccc(C)c1)C(=O)CC2	20	4
COc1cc(OC)cc(C(=O)N2CCCC3(C2)Nc2ccccc2NC3=NC(C)(C)C)c1 (centres undefined)	4	21
CCCCNC(=O)CC1N=C2c3ccccc3N=C(SCc3ccc([N+](=O)[O-])cc3)N2C1=O (centres undefined)	-2	53*
O=C(Nc1ccc(Cl)c(Cl)c1)c1cc(S(=O)(=O)NC2CCCC2)ccc1F	-3	93*
CCOc1ccc(NC(=O)C2CCN(c3nccnc3Oc3cccc(C)c3)CC2)cc1	-7	-6
O=C(NCCN=C1NS(=O)(=O)c2ccccc21)C1CC(=O)N(c2ccccc2)C1 (centres undefined)	-2	-1
COc1ccc(-c2cnc(S(=O)CC(=O)NCc3ccc(F)cc3)n2C)cc1 (centres undefined)	-12	-14
COc1ccc(C(=O)N2CCc3c(c(C(=O)NCc4cccc(C)c4)nn3C)C2)cc1	0	10
O=C(c1ccc(N2CCNC(c3ccccc3)C2)nc1)N1CCc2ccccc2C1 (centres undefined)	-6	71*
COc1ccc(C2C=C(c3ccc(Cl)cc3)Nc3nc(CCCO)nn32)cc1OC (centres undefined)	12	52*
Cc1cc(C)cc(S(=O)(=O)N2CCCC(C)(C(=O)NCc3ccccc3)C2)c1 (centres undefined)	-7	41
CN(C)CCN(Cc1ccco1)C(=O)c1noc2c1CCCCC2	0	2
CCCN(CCC)C(=O)NC1(C(F)(F)F)Oc2ccccc2O1	-6	4
CCN(CC)S(=O)(=O)c1ccc(-c2csc(C)n2)s1	-8	x
CCOc1ccc(N(C(=O)C(C)C)C2C=CS(=O)(=O)C2)cc1 (centres undefined)	-6	0
Fc1cc(Br)ccc1CSc1nc2ncccc2[nH]1	-2	-6
CC(C)c1noc(-c2cccnc2N2CCCN(Cc3ccccc3Cl)CC2)n1	2	61*
O=C(CSc1ccc(F)cc1)Nc1cc(-c2ccco2)nn1CCO	-3	69*
CC(C)(C)c1cc(CN2CCC(O)CC2)cc(C(C)(C)C)c1O	14	-4
COC(=O)C1CN(Cc2ccccc2)CCS(=O)(=O)N1Cc1ccc(C(F)(F)F)cc1 (centres undefined)	-2	87*
COc1ccc(Cl)cc1NC(=O)N1CCC2(CC1)Nc1cc(F)ccc1-n1cccc12	-2	55*
SMILES	Pf apPOL block	mHTT CaM bind
O=C(CCCCCn1c(=S)[nH]c2cc3c(cc2c1=O)OCO3)NC1CCCC1	-6	-4
COc1ccc(CNc2ccc(F)c(Cl)c2)c(OC)c1OC	-5	54*
Cc1cc(C(=O)N2CCC(Oc3nc4c(C)ccc(C)c4s3)CC2)no1	0	-3
COc1cc(C2C(C#N)=C(N)Oc3n[nH]c(-c4ccc(Cl)c(Cl)c4)c32)ccc1O (centres undefined)	-1	99*
Nc1nc2ccccc2n1Cc1ccccc1	-4	3
Cc1ccc(NS(=O)(=O)c2ccc(NC(=O)c3ccco3)cc2)c(C)c1	-8	10
COc1c(/C=C2\OC(=O)c3c2cc(C)[nH]c3=O)ccc(Cl)c1Cl	-21	5
Nc1nonc1/C(=N\O)N1CCN(c2ccc(Cl)cc2[N+](=O)[O-])CC1	-8	+
CCOc1cc2c(c([N+](=O)[O-])c1)NC(c1ccc([N+](=O)[O-])cc1)C1CC=CC21 (centres undefined)	1	50*
Cc1nn(C)c(C)c1CNC(=O)c1ccc2c(c1)N(C)C(=O)C1CCCCN21 (centres undefined)	1	0
O=C(Nc1ccc(Cl)c(Cl)c1)c1cc(S(=O)(=O)NCc2ccco2)ccc1F	-4	100*
COc1ccc(-c2nn(Cc3ccccc3F)c(=O)c3nc(C)sc23)cc1OC	-8	65*
COCn1c(COc2cc(C)ccc2C(C)C)nc2ccccc21	-4	-23
Oc1ccc(O)c(C2=NN3C(C2)c2ccccc2OC3c2cccs2)c1 (centres undefined)	16	67*
Nc1nnc(SC/C=C/c2ccc([N+](=O)[O-])cc2)s1	-11	10
CCN1CCC2(CC1)N=C(c1ccc(C)cc1)CC(c1cccc(OC)c1O)N2 (centres undefined)	-3	10
CCc1c(C)c(C#N)c2nc3ccccc3n2c1NCCCN1CCOCC1	83*	-2
O=C(Cc1csc(SCC(=O)c2cccs2)n1)NCCc1c[nH]c2ccccc12	-8	30
CC1=C(C#N)C(=O)N(CC(C)O)C(=O)/C1=C\c1ccc(-c2ccc(Cl)cc2)o1 (centres undefined)	-13	22
COc1cccc(OC)c1C(=O)Nc1c2c(nn1-c1cccc(C)c1)CSC2	3	33
CCNc1nccc(N2CCC(CC(=O)NCCc3cccs3)CC2)n1	-2	0
O=C(CN1CCN(c2ccccn2)CC1)Nc1ccc2c(c1)OCCO2	-4	-8
CC(C)CC1C(=O)N(Cc2cn(CCC3OCCCO3)nn2)CCS(=O)(=O)N1Cc1ccc(-c2ccncc2)cc1 (centres undefined)	-2	31
Cc1ccc2nc(-c3ccc(NC(=O)c4cccnc4Cl)cc3)sc2c1	-2	13
COc1cc(NCc2ccccc2Cl)cc(OC)c1	3	75*
SMILES	Pf apPOL block	mHTT CaM bind
CNC(=O)C1CN(C(=O)NCCc2ccccc2)CC12CCCC2 (centres undefined)	-6	-2
Cc1ccc(NC(=O)c2ccc([N+](=O)[O-])cc2)c(C)c1	-2	-2
O=C(C(c1ccccc1)c1ccccc1)N1CCN(c2ccc([N+](=O)[O-])cc2)CC1	-8	3
COc1cc(CO)c(CC(=O)NN=CC=Cc2ccccc2)cc1OC	0	x
O=C(NCCC1=CCCCC1)c1ncn[nH]1	-10	94*
N#CC1=C(N)N(c2ccccc2)C2=C(C(=O)CCC2)C1c1cccs1 (centres undefined)	-10	30
CCCCOc1ccc(C2CC(=O)Nc3n[nH]c(C)c32)cc1 (centres undefined)	-5	2
Cc1cccc2nc(CSc3ncc(C#N)c(N)n3)cc(=O)n12	5	10
CS(=O)(=O)c1ccc(Nc2nc(CC(=O)N3CCC(C(N)=O)CC3)cs2)cc1	-2	-12
O=C1S/C(=C\c2cccs2)C(=O)N1CN1CCOCC1	-3	1
O=C1C(c2ccccn2)=C(O)c2ccccc21	1	4
COc1cc(Nc2nc(-c3cc(C)ccc3C)cs2)c(OC)cc1Cl	-1	74*
